# Reference: the supplement of paper PMC6555819
# How the values were obtained:
# Assay in all cases: PBM binding z-score (relative to random genomic background probes); higher = stronger binding; sequences stand for … in GC…GCGATTGACAGCGTAGAATGAAGG
# [1] = test system: PPARg:RXRa DBDmut IVT, anti-RXR (DBD mutation: RXRa K156A/R161A, NR concentration 270 nM, RXRa partner concentration 90 nM)
# Method in brief: (§1)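 Random background probes are the reference for binding z-scores. These scores derive from regression-normalized fluorescence on custom Agilent 4×180K protein-binding microarrays incubated 1 h with ligand-free nuclear receptor dimers. Binding was detected with antibodies against each partner (one per run).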
# [2] = test system: PPARg:RXRa IVT, anti-PPARg (NR concentration 270 nM, RXRa partner concentration 90 nM)
# Method in brief: as §1
# [3] = test system: PPARg DBDmut:RXRa IVT, anti-PPARg (DBD mutation: PPARg1 K132A/R137A, NR concentration 270 nM, RXRa partner concentration 90 nM)
# Method in brief: as §1
# [4] = test system: PPARg DBDmut IVT, anti-PPARg (DBD mutation: PPARg1 K132A/R137A, NR concentration 270 nM)
# Method in brief: as §1
# [5] = test system: PPARg homodimer (NR concentration 180 nM)
# Method in brief: as §1
# [6] = test system: PXR:RXRa (NR concentration 270 nM, RXRa partner concentration 90 nM)
# Method in brief: as §1
# [7] = test system: PXR homodimer (NR concentration 270 nM)
# Method in brief: as §1
# [8] = test system: RARa:RXR (NR concentration 270 nM, RXRa partner concentration 90 nM)
# Method in brief: as §1
# [9] = test system: RARa homodimer (NR concentration 270 nM)
# Method in brief: as §1
# [10] = test system: RARb:RXRa (NR concentration 270 nM, RXRa partner concentration 90 nM)
# Method in brief: as §1
Sequence,PBM binding z-score [1],PBM binding z-score [2],PBM binding z-score [3],PBM binding z-score [4],PBM binding z-score [5],PBM binding z-score [6],PBM binding z-score [7],PBM binding z-score [8],PBM binding z-score [9],PBM binding z-score [10]
CGAACTAGGTCAAGAGGTCAAAGTCCGCTTCCCG,8.26,8.1,0.974,-0.335,5.23,6.23,3.31,7.7,2.18,5.48
CTCAAAAGGTCGGTTGAGGTGAGTATACGGATAA,-0.129,1.12,0.328,0.889,0.591,3.26,0.191,2.82,-0.384,3.4
TCTGCTAGGTCAACGATGGTCAGCTGATCTGCTA,3.61,4.29,-0.0935,1.17,0.984,1.58,-0.669,2.3,-0.39,4.03
TTGAGTAGGTTAGGGGCATTCAGAATGGCGTCGA,3.21,2.8,0.225,0.781,1.61,0.703,1.3,0.894,1.42,1.42
CCTACTGGGCCATCAGGTCTTTGATATCAACGTT,4.27,4.11,-0.465,-0.285,0.396,-0.399,-0.181,-0.151,-0.266,0.423
GGAACGAGGGAAAGTTGATAGCAGAGTTTGATGG,0.0988,-0.37,-0.287,-0.305,0.398,-0.176,0.056,-0.338,-0.00431,-0.247
CGTCCAAAGTCAGAGAGGTCAGTGAATGCCGAGT,0.254,0.644,-0.212,-0.647,1.79,3.05,1.35,2.85,0.862,3.27
ATATGTAGGTTACATCCGGGCCATTCAGGCTATG,7.19,7.09,3.74,3.02,0.583,0.633,0.119,0.816,0.221,1.15
ATCGAATGGTCGACGAGGTGAGTATACACCGTTT,-0.664,0.567,-0.0586,-0.0219,-0.342,-0.323,-0.282,-0.136,-0.0822,0.37
TCTTGTAGATCAGCAGGTTAAGCAAGCTGGCCAA,1.37,0.191,-0.396,0.0188,-0.763,0.022,-0.446,0.058,-1.03,0.0308
AATACAGGGTCATCGTAGGCCCGAGTACGCACAG,2.64,3.72,0.916,-0.158,1.25,3.92,0.581,4.7,0.922,4.23
CGCCCAAGGTCAGAGAGGTCAGTGAATGCCGAGT,2.95,2.94,-0.485,-0.732,3.98,5.86,11.8,5.47,3.01,5.09
TCAGACAGGTGAACGTAACTCAGGTACGCAGTCG,2.71,1.55,0.22,-0.331,0.406,0.573,0.448,0.752,0.0461,1.19
CCGAGTAGGTTATCGGGCATTCAGGCAACGGTGA,2.93,2.72,-1.04,-1.21,0.257,-0.121,-0.43,0.241,0.0766,0.742
TATACAGGGTCAAATGCCAGAGTACGAATGTCGA,2.62,4.6,3.56,3.07,3.17,4.3,1.12,5.47,1.22,4.55
TCTCGGAGGACACGAAGGTCAGAGCCTTCCAGAG,1.3,0.917,-1.24,-1.76,1.08,2.11,0.864,2.36,0.0341,3.33
TCATATAGGTAAAAGGTGTAAGTCGGTGTGGTAA,4.99,3.58,1.13,0.898,1.04,0.588,0.592,0.719,0.894,0.49
ATATGTAGGTTAAGGGTCATTCACGTTGGTTCGC,7.26,8.08,3.39,2.65,4.43,4.79,0.957,5.91,1.47,3.54
ATATGTAGGTTATCGGGCCATTCAGTTTGCGCAT,7.31,6.82,2.32,3.56,1.89,0.605,1.06,0.558,1.09,1.08
TCAGACAGGGGAAGGTAACTCAGGTACGCAGTCG,2.26,0.171,0.134,-0.73,0.755,0.624,0.441,0.193,0.801,0.352
TGTTGTAGATCAAAGGTTAAGAAAGCCGAAGCCT,-0.0218,3.76,0.531,0.517,1.54,2.04,0.18,2.87,0.902,1.89
AGAATGAGGTTAAGATCAGCGAAACAGAATACAT,1.69,2.37,1.19,0.858,-0.266,0.978,0.422,1.82,0.555,1.83

Sequence,PBM binding z-score [1],PBM binding z-score [2],PBM binding z-score [3],PBM binding z-score [4],PBM binding z-score [5],PBM binding z-score [6],PBM binding z-score [7],PBM binding z-score [8],PBM binding z-score [9],PBM binding z-score [10]
CTCGAAAGGTCGGTTGAGGTGAGTATGCGGATAA,0.239,1.05,-0.43,0.0422,1.08,2.93,0.0767,2.11,0.202,3.01
GCTTGTAGATCAAGGTAAAGAAAGACTAAGCTAA,0.905,0.644,-0.0923,0.000518,-0.791,-0.53,-0.448,0.178,-0.716,-0.161
ATCTCTAGGTAACCAAGTTCACTGAATGCCGAAC,3.89,3.32,0.487,1.47,1.17,3.1,3.34,1.64,0.615,1.9
TCATATAGGTAAATGCTAGGGGAAAGTCCGATCT,4.25,2.11,1.09,1.29,0.609,0.434,0.33,0.628,1.4,0.327
GCAGACAGGAGAAACGCAGGTAACTCAGGGTGGC,-0.542,-0.859,-0.9,-0.99,-0.201,-0.694,-0.412,-0.368,-1.26,-0.624
ATACCAAGGTGATCGTGAGGTAGTTGATACTAAC,0.454,0.993,1.09,0.92,-0.0605,-0.117,0.172,-0.156,0.171,0.566
ATCGAAAGGTCGACGAGGTGAGTTTACACCGTTT,0.636,2,1.01,0.288,1.24,3.35,0.675,3.27,0.024,3.9
CTAACTAGGTCATCCAGGACAGTGAATACATTGA,8.55,8.68,3.4,1.83,2.45,2.07,1.37,2.83,0.768,3.88
GATATTAGTTGAAAGGGCAACCGAATGATTCTCG,0.557,1.16,0.952,0.799,2.21,0.994,0.916,1.81,2.21,2.27
CCTACTGGGCCATTCGGAGGTCATTGATCATATG,4.18,3.88,-0.0532,-0.182,1.81,3.79,2.38,3.45,-0.323,2.54
CCTAGCAGGCCAATCTGGGCCACTCAAGGCTTGA,2.99,2.85,-0.703,-1.73,-0.99,-1.04,-1.05,-1.11,-0.723,0.0812
ATCGAGAGGTCGACGAGGTGAGTATACACCGTTT,0.355,1.71,-0.00601,0.563,0.663,2.43,0.615,2.84,-0.215,2.8
ATTATTAGTTGACTTAGGGCAACCGATACGACGC,0.113,0.899,2.01,2.21,2.16,1.14,1.53,0.95,2.43,1.12
GCTAGCAGGCCATTTGGGGCACTCAATGACGGGC,1.12,0.8,-0.58,-1.74,-0.698,-0.594,-0.802,-0.159,-1.06,0.199
TAGCCTAGGTCATGCCGGCCAGTATAGTGTCGGC,1.13,2.47,-0.929,-0.11,0.237,0.798,-0.486,1.77,-0.917,3.48
GATACAGGGCCAGCTAGAGGCCAGAGTATGGAAA,-0.745,-0.681,-0.858,-1.22,-0.793,-0.72,-0.244,-0.464,-0.203,0.56
TGAATGAGTTTAAAGATCAGGGAACGTGGCGTCG,-0.728,-0.0345,0.667,-0.281,0.122,0.802,0.782,0.485,0.41,0.682
TCTGCGAGGTCAGTTGGTCAGCTAACGAGCTGCC,1.99,3.25,2.02,0.235,1,2.88,0.146,2.68,-0.6,4.51
CCTGCTAGGTAATGGTCAGCTAATCTACAGTATG,1.12,0.132,-0.293,-0.811,-0.722,-0.534,-0.524,-0.39,0.217,0.113
AGTCGAAGTTCATCTAGGTAACGTAAGATATGCT,0.32,2.06,0.625,0.713,1.04,3.3,2.97,1.67,0.799,3.05
ACAGACAGGTGAGAGAAGGTAACTCAGCTGGACG,0.676,0.706,0.0985,-0.367,-0.0826,-0.372,-0.505,0.102,-0.00725,0.565
GCGACTGGGGCATCAGAAGGTTACCATAACTTAA,3.59,3.39,0.195,-0.175,0.756,0.582,-0.271,0.988,-0.432,1.2
